For 26 molecules, z-score results are on record in PubChem BioAssay.

A number with no mark means an inactive call.

The target in the experiment is Homeobox protein Hox-A13 (Mus musculus) (UniProt Q62424). The experiment can be described thus: disruptors of Hoxa13 oligonucleotide interaction – biochemical, fluorescence polarization, labeled oligonucleotide, primary screen (AID 1185). The note with it: Hoxa13:DNA binding, 15 min, higher = more signal, called active from +8 up or from −8 down. In general terms: Fluorescence polarisation rises when a labelled molecule tumbles more slowly, as on binding a larger partner.
Chain of Homeobox protein Hox-A13 (Mus musculus) (Q62424 whole entry, looked up): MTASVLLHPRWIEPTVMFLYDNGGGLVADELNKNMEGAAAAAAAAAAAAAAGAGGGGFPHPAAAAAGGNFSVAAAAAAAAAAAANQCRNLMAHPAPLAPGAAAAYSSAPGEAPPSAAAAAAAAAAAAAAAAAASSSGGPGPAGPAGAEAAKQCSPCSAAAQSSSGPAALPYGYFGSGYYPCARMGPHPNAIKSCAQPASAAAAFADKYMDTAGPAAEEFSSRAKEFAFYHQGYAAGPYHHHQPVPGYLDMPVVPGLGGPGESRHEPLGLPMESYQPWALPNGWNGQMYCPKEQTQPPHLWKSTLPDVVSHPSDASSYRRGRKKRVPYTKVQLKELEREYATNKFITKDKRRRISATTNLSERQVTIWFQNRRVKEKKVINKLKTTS
Consider `CO[C@H]1COC(=O)CC=C[C@H](C)COC(=O)[C@@H](OCc2ccccc2)C=C[C@@H]1C`, for which the z-score is 1.89. On to `CCN1C(C)=C(C(=O)OC)[C@@H](c2ccccc2)N2C(=O)[C@@]3(C(=O)OC)O[C@@]12[C@@H]1C(=O)N(c2ccccc2)C(=O)[C@@H]13`, for which the z-score was -0.559. `C#CCCCON=C1C[C@@H](O)[C@@H](O)[C@@H]2[C@@H]3C(=O)N(Cc4ccc5c(c4)OCO5)C(=O)[C@@H]3CC[C@H]12`: the z-score is -0.469. For `COc1cc([C@@H]2N[C@H](C(=O)O)Cc3c2[nH]c2ccccc32)cc(OC)c1OC`, the z-score is -1.66. As to `CO[C@H]1COC(=O)[C@H](C)COC(=O)[C@H](Cc2ccccc2)NC(=O)CC=C[C@H]1C`, the z-score is 0.57. For the molecule `CO[C@@H]1COC(=O)[C@H](C)NC(=O)CC=C[C@@H](C)[C@H](NS(=O)(=O)c2ccc(C)cc2)COC(=O)CC=C[C@@H]1C`, the z-score was 0.769. With `O=C(O)[C@@H]1Cc2c([nH]c3ccccc23)[C@@H](c2ccccc2)N1`, the z-score was 0.969. Take `CO[C@H]1COC(=O)CC=C[C@H](C)[C@@H](OC)COC(=O)[C@H](Cc2ccccc2)NC(=O)CC=C[C@@H]1C`: the z-score is -0.426.

As for `C[C@@H]1NC(=O)CC=C[C@@H](C)[C@@H]2C=C[C@H](O)[C@@H](COC(=O)[C@H](C)NC(=O)CC=C[C@@H](C)[C@@H]3C=C[C@H](O)[C@@H](COC1=O)O3)O2`, the z-score was 0.881.

On to `CCC(=O)[C@]12O[C@@]3([C@@H]4C(=O)OCC[C@@H]41)N(CC)C(C)=C(C(=O)OC)[C@@H](c1ccccc1)N3C2=O`, for which the z-score was -0.864.

`CO[C@H]1COC(=O)CC=C[C@@H](C)COC(=O)[C@@H](C)NC(=O)CC=C[C@@H]1C`: the z-score was 0.382.

For `C=CCc1cccc([C@@H]2[C@@H](C)CC[C@H]3C(=O)N4[C@H](c5cccc(CC=C)c5)[C@@H](C)CC[C@H]4C(=O)N23)c1`, the z-score is -3.9. The same measure for `CCN1C(C)=C(C(=O)OC)[C@@H](c2ccccc2)N2C(=O)[C@@]3(C(=O)OC)O[C@@]12[C@@H]1C(=O)N(C)C(=O)[C@@H]13`: -0.663. For the molecule `CO[C@H]1COC(=O)[C@@H](OCc2ccccc2)C=C[C@H](C)[C@@H](OC)COC(=O)[C@H](OCc2ccccc2)C=C[C@@H]1C`, the z-score is 0.371. Under `CO[C@H]1COC(=O)[C@H](CCSC)NC(=O)CC=C[C@@H](C)COC(=O)[C@@H](OCc2ccccc2)C=C[C@@H]1C` stands 0.26; under `CO[C@H]1COC(=O)[C@H](C)NC(=O)CC=C[C@@H](C)[C@H](NS(=O)(=O)c2ccc(C)cc2)COC(=O)CC=C[C@@H]1C`, -1.62.

For the molecule `CCC(=O)[C@]12O[C@@]3([C@@H]4C(=O)OCC[C@@H]41)N(Cc1ccccc1)C(C)=C(C(=O)OC)[C@@H](c1ccccc1)N3C2=O`, the z-score was -4.26.

In the case of `CO[C@@H]1COC(=O)[C@H](COCc2ccccc2)NC(=O)CC=C[C@@H](C)[C@H](OC)COC(=O)[C@H](COCc2ccccc2)NC(=O)CC=C[C@H]1C`, the z-score is 0.421. With `Cc1ccc(S(=O)(=O)N[C@H]2COC(=O)CC=C[C@H](C)COC(=O)N[C@@H](C)C(=O)CC=C[C@@H]2C)cc1`, the z-score is -1.11. For the molecule `C[C@@H]1C=CCC(=O)OC[C@H]2O[C@@H](C=C[C@@H]2O)[C@H](C)C=CCC(=O)OC[C@H]2O[C@H]1C=C[C@@H]2O`, the z-score is -1.31.

On to `COc1cccc([C@@H]2[C@@H](C)CC[C@H]3C(=O)N(C)[C@@H](C(C)C)C(=O)N23)c1`, for which the z-score was -0.0898. On to `CC(=O)Nc1ccc([C@H]2[C@H](C)CC[C@H]3C(=O)N4[C@@H](CC[C@@H](C)[C@@H]4c4ccc(NC(C)=O)cc4)C(=O)N32)cc1`, for which the z-score was -6.37. Consider `C[C@@H]1CC[C@H]2C(=O)N3[C@@H](CC[C@@H](C)[C@@H]3c3cccc(N4CCOCC4)c3)C(=O)N2[C@H]1c1cccc(N2CCOCC2)c1`, for which the z-score is -4.07. Take `COc1cccc([C@@H]2[C@@H](C)CC[C@H]3C(=O)N4[C@H](c5cccc(OC)c5)[C@@H](C)CC[C@H]4C(=O)N23)c1`: the z-score is -1.96. Regarding `C[C@H]1COC(=O)[C@H](Cc2ccccc2)NC(=O)[C@@H](C)COC(=O)[C@H](Cc2ccccc2)NC1=O`, the z-score was 1.01. As to `CO[C@@H]1COC(=O)[C@@H]2CCCN2C(=O)CC=C[C@@H](C)[C@H](OC)COC(=O)[C@@H]2CCCN2C(=O)CC=C[C@H]1C`, the z-score is -0.507.
